In experiment [1] the target is ATP-dependent 6-phosphofructokinase (Trypanosoma brucei brucei) (UniProt O15648). Briefly: qHTS Assay to Find Inhibitors of T. brucei phosphofructokinase: hit validation (AID 492961).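 Note: luminescence reports ADP formed as PFK phosphorylates fructose-6-phosphate with ATP; series mostly up to about 51 µM.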 The method, boiled down: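 In this biochemical qHTS validation, titrated compounds were tested against 1.25 nM PFK with 0.1 mM ATP and 0.5 mM F6P. Percent activity came from controls lacking or containing enzyme.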
Sequence of ATP-dependent 6-phosphofructokinase (Trypanosoma brucei brucei) (O15648 whole entry, looked up): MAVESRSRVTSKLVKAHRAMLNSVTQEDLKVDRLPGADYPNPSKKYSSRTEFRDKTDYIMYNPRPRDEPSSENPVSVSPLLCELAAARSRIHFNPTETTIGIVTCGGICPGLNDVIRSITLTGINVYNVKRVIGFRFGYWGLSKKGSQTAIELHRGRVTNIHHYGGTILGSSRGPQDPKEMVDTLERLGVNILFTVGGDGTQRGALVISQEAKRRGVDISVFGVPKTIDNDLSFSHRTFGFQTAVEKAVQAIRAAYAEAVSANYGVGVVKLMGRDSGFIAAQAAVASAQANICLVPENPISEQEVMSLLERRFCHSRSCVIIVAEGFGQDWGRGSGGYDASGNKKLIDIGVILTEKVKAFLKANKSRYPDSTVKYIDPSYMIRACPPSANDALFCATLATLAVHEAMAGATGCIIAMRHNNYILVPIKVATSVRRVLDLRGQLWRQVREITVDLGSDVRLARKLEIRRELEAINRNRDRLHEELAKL

The target in experiment [2] is Ubiquitin carboxyl-terminal hydrolase 1 (Homo sapiens) (UniProt O94782). Briefly: Inhibitors of USP1/UAF1: Pilot qHTS (AID 504865).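 Note: rhodamine fluorescence freed from ubiquitin-rhodamine substrate followed over time; top concentration of the series differs between compounds; nearly all actives have a fitted effect of over 35% in size.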 Summed up: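 Enzyme-free wells gave the negative control, while test wells held 1nM USP1/UAF1 preincubated with compound for 15 min at room temperature. Ub-Rho at 150nM final started the reaction, and fluorescence at 480/540 nm was recorded kinetically.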
Sequence of Ubiquitin carboxyl-terminal hydrolase 1 (Homo sapiens) (O94782 whole entry, looked up): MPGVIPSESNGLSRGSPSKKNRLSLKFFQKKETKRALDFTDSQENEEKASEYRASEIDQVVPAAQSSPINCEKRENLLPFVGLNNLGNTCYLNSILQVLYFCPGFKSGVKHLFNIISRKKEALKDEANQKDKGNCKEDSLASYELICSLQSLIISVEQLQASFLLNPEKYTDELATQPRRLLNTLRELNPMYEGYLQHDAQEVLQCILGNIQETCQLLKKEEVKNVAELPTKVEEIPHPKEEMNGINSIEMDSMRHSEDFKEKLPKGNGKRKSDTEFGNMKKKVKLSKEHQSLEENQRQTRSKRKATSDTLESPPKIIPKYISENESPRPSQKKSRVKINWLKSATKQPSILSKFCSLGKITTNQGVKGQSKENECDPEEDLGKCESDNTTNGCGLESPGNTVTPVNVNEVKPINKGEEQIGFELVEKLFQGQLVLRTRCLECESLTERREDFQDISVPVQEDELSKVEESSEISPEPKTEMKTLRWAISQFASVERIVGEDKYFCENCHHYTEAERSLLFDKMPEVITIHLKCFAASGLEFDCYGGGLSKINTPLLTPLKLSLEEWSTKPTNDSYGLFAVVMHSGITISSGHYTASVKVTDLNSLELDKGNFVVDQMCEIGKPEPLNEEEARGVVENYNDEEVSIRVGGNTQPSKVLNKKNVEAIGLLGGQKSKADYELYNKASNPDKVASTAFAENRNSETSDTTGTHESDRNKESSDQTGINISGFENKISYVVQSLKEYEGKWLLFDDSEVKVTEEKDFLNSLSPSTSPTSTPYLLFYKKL

Experiment [3] has as its target Methanococcus maripaludis chaperonin (MmCpn) (UniProt Q6LX38). Briefly: High-Throughput Screening for Modulators of Cytosolic Chaperonin Activity: MmCpn Primary Screen (AID 488978). Summed up:
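HTRF readout (320 nm excitation, 590/665 nm emission) of ADP generated by 50 nM MmCpn hydrolysing 30 uM ATP during 10 min at 37C; compound preincubated 5 min RT.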

Experiment [4] deals with Transient receptor potential cation channel subfamily V member 1 (Homo sapiens) (UniProt Q8NER1). Briefly: HTS Assay for Compounds that Act as Enhancers of the Vanilloid Receptor 1 (AID 488979). Summed up: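 Calcium influx kinetics via Fluo-8 (480/520 nm) in TRPV1-expressing cells, 2000/well cultured overnight at 35.5C. Compound-alone read 3 min (agonist phase), followed by EC20 capsaicin challenge for 2 min (enhancer phase).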

The target in experiment [5] is Thyrotropin receptor (Homo sapiens) (UniProt P16473). Briefly: qHTS Assay for Antagonists of the Thyroid Stimulating Hormone Receptor (AID 488980). Note: series mostly up to about 58 µM. The method, boiled down:
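Inhibition of TSH-stimulated cAMP accumulation was quantified by homogeneous time-resolved FRET in TSHR-transfected HEK293 cells. Agonist: TSH, 4 nM final (EC80).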

Experiment [6] addresses D(1A) dopamine receptor (Homo sapiens) (UniProt P21728). Briefly: HTS Assay for Allosteric Agonists of the Human D1 Dopamine Receptor: Primary Screen for Agonists (AID 488981). Summed up: (§1)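 Calcium flux in an inducible, force-coupled HEK293 Trex D1 line (overnight at 30 C): agonist mode is the 180 s kinetic read after compound; potentiator mode is the following 180 s read after dopamine at EC20.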

For experiment [7] the target is unchanged. Briefly: HTS Assay for Allosteric Agonists of the Human D1 Dopamine Receptor: Primary Screen for Potentiators (AID 488982). Summed up:
as §1

Experiment [8] has the same target. Briefly: HTS Assay for Allosteric Agonists of the Human D1 Dopamine Receptor: Primary Screen for Antagonists (AID 488983).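 Note: calcium flux response to an EC80 dopamine challenge measured with no-wash dye; nearly all actives have a fitted effect of over 65% in size.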 The method, boiled down:
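Tetracycline-induced HEK293 T-REx cells expressing force-coupled D1 were plated overnight at 30 C, dye-loaded for calcium, and read kinetically. Compounds were pinned in, then an EC80 dopamine challenge followed after 180 s to reveal antagonism.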

Experiment [9] in a line: Validation screen for small molecules that induce genotoxicity in human embryonic kidney (HEK293T) cells expressing luciferase-tagged ELG1 (AID 493106). The method, boiled down:
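HEK293T cells expressing luciferase-tagged ELG1 were exposed to compound or DMSO vehicle for 16 hr at 37 °C, 5% CO2. Genotoxic stress raises ELG1 levels, so increased luciferase signal after ONE-Glo addition and 30 min at room temperature marks hits.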

Experiment [10] concerns the target ATPase family AAA domain-containing protein 5 (Homo sapiens) (UniProt Q96QE3). Briefly: Validation screen for small molecules that inhibit ELG1-dependent DNA repair in human embryonic kidney (HEK293T) cells expressing luciferase-tagged ELG1 (AID 493107).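 Note: cells co-treated with the DNA-damaging agent 5-fluorouridine alongside compound; series mostly up to about 46 µM; inhibitors lower the ELG1-luciferase luminescence signal; nearly all actives have a fitted effect of over 70% in size.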 The method, boiled down: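 HEK293T cells expressing luciferase-tagged ELG1 were co-treated with 5-fluorouridine and compound or DMSO for 16 hr at 37 °C, 5% CO2. Luciferase activity was then read with ONE-Glo after 30 min at room temperature; suppressed signal indicates blocked ELG1 function.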

Experiment [11] in a line: Nrf2 qHTS screen for inhibitors: Validation (AID 493153; active = well fitted inhibition curve with a large enough effect in the main read-out, with a control signal flat, not every such curve was filed as active). Particulars: viability change: measured here: cytotoxicity max response. Summed up: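 A549 cells carrying an ARE-driven firefly luciferase reporter, in 5% FBS OPTI-MEM, were treated with compounds in concentration-response for 18-24 h at 37°C. Viability was read by CellTiter-Fluor fluorescence, then Nrf2 activity by luciferase luminescence.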

A short description of experiment [12]: qHTS for Inhibitors of Cell Surface uPA Generation: Validation Assay (AID 493164).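 Note: RAW 264.7 macrophage cells exposed to compound for 18 h.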 The method, boiled down:
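RAW 264.7, 4000 cells/well, o/n plating; cpd 7-pt 1:5 dilution 2.45 nM–38.3 uM final; 18 h, 37 C/5% CO2; ATP-Lite, 5 s luminescence exposure.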

Experiment [13] deals with Galactokinase (Homo sapiens) (UniProt P51570). Briefly: qHTS Validation Assay for Inhibitors of Human Galactokinase (GALK) (AID 493189). The method, boiled down: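 Enzyme activity is inferred from ATP consumption: human GALK phosphorylates galactose (100 uM) using 35 uM ATP for 1 h at room temperature, and luciferase-based Kinase-Glo Plus reports unconsumed ATP.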
Sequence of Galactokinase (Homo sapiens) (P51570 whole entry, looked up): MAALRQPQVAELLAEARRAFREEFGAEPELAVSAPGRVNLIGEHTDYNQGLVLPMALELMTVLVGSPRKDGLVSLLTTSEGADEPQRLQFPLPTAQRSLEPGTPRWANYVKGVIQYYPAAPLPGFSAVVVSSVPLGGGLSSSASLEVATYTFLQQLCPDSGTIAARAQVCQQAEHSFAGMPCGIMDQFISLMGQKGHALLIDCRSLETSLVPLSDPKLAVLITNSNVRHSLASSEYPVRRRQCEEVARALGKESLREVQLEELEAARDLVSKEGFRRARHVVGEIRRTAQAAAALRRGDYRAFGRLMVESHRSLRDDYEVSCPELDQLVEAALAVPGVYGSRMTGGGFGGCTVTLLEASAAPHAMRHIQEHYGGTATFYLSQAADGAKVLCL
Experiment [14] can be described thus: Validation screen for small molecules that induce DNA re-replication in SW480 colon adenocarcinoma cells (AID 504364). Summed up: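 SW480 cells seeded at 250 per well were exposed to compound or DMSO for 48 hr at 37 C, 5% CO2, then stained with Hoechst for 40 min. DNA content per nucleus was imaged (405 nm ex, 500-530 nm em).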
For experiment [15], the target named is Peptidyl-prolyl cis-trans isomerase NIMA-interacting 1 (Homo sapiens) (UniProt Q13526). Briefly: qHTS Validation Assay to Find Inhibitors of Pin1 (AID 504536; active = well fitted inhibition curve with a large enough effect in the polarisation, with a control signal flat, not every such curve was filed as active; the % refers to the polarisation). The method, boiled down: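 Fluorescence polarization competition: compounds (titration) displace HiFluor-488-labeled Pin1-1b peptide from Pin1 (0.3 uM final) in pH 7.5 HEPES buffer with DTT, 10 min at room temperature; %Activity normalized to no-enzyme wells, curves fitted.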
Sequence of Peptidyl-prolyl cis-trans isomerase NIMA-interacting 1 (Homo sapiens) (Q13526 whole entry, looked up): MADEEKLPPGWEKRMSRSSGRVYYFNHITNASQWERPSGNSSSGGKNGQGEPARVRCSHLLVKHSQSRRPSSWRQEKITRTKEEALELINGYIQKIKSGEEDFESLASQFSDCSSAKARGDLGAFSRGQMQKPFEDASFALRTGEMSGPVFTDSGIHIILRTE

In experiment [16] the target is Phosphoglycerate kinase, glycosomal (Trypanosoma brucei brucei) (UniProt P07378). Briefly: qHTS Validation Assay to Find Inhibitors of Phosphoglycerate Kinase (AID 504547). Summed up:
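Inhibition of the enzyme is judged by a Kinase-Glo Plus luminescent signal following a one-hour incubation at room temperature. Because 1,3-BPG is unstable, it is made in situ by GAPDH at 100nM final; no-PGK wells define the baseline.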

Experiment [17] concerns the target phosphoglycerate mutase (Leishmania major) (UniProt Q4Q090). Briefly: qHTS Validation Assay to Find Inhibitors of Phosphoglycerate Mutase (AID 504548). Note: series mostly up to about 58 µM. The method, boiled down:
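Luminescent end-point read-out via Kinase-GloPlus after a 10-minute development. Reaction: 1.25nM Leishmania major PGAM with substrate and compound, 45 minutes at room temperature in TEA buffer (pH 7.6) with MgCl2 and Tween-20.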

For experiment [18], the target named is Estrogen receptor (Homo sapiens) (UniProt P03372). Briefly: qHTS assay for small molecule antagonists of estrogen receptor alpha signaling (AID 588513; active = well fitted curve in the direction sought with a large enough effect in the signal ratio, with a control signal flat, not every such curve was filed as active; the % refers to the signal ratio). Summed up:
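Antagonist-mode qHTS in ER-alpha-UAS-bla HEK 293 cells: compound titration, 0.5nM estradiol for 18 h, CCF4 fluorescence, Hill-derived IC50.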

Experiment [19] addresses DNA dC->dU-editing enzyme APOBEC-3G (Homo sapiens) (UniProt Q9HC16). Briefly: qHTS for inhibitors of Vif-A3G interactions: Validation (AID 588379). Summed up:
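HeLa cells stably expressing Vif and A3G-eYFP, 700 cells/well, incubated overnight at 37 deg C, then exposed to compound overnight at 37 deg C. Inhibition of Vif-mediated degradation read as increased yellow fluorescence (Ex 488/Em 500-530) by laser-scanning cytometry.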

Each structure is given as a SMILES string. Results filed as inconclusive are left out. Entries that show only a call come without a potency. Activity calls are given as the source filed them. Unless noted, calls come from the whole dose curve; as a rule, active = well fitted curve in the direction sought with a large enough effect; inconclusive = small, poorly fitted or top-dose-only effect, or another doubt; inactive = no such curve, though single readings can be large; an effect the other way counts as inactive or inconclusive.

Sequence of D(1A) dopamine receptor (Homo sapiens) (P21728 whole entry, looked up): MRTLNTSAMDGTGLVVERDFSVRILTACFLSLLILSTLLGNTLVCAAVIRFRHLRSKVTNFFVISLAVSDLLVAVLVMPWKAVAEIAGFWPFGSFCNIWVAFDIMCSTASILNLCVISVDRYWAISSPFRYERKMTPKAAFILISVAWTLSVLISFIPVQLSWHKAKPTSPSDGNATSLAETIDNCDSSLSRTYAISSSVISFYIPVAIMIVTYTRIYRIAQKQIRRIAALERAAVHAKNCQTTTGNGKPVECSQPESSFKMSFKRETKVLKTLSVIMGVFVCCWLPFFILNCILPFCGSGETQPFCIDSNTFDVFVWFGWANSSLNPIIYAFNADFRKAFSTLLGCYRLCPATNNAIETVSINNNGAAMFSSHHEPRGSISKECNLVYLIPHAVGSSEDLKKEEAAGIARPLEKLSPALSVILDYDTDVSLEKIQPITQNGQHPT
Sequence of DNA dC->dU-editing enzyme APOBEC-3G (Homo sapiens) (Q9HC16 whole entry, looked up): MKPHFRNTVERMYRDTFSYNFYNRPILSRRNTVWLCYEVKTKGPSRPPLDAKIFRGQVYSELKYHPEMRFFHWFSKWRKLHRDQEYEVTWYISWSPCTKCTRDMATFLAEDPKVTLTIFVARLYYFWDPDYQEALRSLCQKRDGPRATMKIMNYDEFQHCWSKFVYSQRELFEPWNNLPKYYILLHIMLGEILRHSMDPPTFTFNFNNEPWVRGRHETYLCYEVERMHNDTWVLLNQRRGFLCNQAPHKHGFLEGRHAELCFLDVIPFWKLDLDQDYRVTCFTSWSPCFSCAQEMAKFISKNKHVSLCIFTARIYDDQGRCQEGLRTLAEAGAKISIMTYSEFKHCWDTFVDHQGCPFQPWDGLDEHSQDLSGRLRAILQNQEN
Sequence of Estrogen receptor (Homo sapiens) (P03372 whole entry, looked up): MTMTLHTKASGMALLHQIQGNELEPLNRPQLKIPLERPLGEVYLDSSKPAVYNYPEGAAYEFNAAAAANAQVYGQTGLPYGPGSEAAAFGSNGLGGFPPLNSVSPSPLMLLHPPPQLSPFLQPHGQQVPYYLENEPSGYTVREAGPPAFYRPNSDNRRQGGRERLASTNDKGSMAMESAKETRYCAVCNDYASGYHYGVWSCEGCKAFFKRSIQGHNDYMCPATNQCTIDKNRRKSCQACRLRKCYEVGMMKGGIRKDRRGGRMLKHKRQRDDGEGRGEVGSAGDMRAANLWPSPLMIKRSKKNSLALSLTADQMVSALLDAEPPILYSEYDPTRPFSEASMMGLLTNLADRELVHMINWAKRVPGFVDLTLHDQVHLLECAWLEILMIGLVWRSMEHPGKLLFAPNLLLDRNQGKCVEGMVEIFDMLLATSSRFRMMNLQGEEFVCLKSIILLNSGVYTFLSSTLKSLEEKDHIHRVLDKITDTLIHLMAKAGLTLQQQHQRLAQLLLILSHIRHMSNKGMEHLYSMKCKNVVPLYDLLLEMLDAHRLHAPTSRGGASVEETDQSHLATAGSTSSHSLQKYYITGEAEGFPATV
Sequence of Methanococcus maripaludis chaperonin (MmCpn) (Q6LX38 1-543): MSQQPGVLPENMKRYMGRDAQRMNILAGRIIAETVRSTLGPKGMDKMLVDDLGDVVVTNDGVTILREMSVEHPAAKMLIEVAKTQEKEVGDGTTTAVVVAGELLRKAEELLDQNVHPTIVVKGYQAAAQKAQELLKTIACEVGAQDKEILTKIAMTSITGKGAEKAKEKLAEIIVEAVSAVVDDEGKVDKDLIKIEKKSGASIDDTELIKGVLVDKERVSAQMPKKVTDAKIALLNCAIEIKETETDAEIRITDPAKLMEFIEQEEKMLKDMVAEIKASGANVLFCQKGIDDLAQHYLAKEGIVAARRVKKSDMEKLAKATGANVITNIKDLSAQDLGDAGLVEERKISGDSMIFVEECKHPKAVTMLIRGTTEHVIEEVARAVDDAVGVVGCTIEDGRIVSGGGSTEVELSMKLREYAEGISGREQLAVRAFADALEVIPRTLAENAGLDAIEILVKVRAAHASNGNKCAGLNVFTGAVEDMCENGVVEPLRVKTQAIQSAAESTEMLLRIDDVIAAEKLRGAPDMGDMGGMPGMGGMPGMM
Sequence of Phosphoglycerate kinase, glycosomal (Trypanosoma brucei brucei) (P07378 whole entry, looked up): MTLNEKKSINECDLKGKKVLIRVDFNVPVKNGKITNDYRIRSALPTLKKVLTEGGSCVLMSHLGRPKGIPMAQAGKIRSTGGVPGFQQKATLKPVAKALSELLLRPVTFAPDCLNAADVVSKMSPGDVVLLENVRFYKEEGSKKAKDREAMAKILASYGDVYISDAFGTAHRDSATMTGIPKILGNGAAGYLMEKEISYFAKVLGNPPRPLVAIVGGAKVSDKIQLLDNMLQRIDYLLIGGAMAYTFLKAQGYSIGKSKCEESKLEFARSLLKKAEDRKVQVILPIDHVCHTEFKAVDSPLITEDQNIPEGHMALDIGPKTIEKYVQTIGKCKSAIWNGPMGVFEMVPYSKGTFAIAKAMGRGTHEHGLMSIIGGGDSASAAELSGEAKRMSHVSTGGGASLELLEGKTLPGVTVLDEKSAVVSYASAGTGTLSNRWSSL
Sequence of Thyrotropin receptor (Homo sapiens) (P16473 whole entry, looked up): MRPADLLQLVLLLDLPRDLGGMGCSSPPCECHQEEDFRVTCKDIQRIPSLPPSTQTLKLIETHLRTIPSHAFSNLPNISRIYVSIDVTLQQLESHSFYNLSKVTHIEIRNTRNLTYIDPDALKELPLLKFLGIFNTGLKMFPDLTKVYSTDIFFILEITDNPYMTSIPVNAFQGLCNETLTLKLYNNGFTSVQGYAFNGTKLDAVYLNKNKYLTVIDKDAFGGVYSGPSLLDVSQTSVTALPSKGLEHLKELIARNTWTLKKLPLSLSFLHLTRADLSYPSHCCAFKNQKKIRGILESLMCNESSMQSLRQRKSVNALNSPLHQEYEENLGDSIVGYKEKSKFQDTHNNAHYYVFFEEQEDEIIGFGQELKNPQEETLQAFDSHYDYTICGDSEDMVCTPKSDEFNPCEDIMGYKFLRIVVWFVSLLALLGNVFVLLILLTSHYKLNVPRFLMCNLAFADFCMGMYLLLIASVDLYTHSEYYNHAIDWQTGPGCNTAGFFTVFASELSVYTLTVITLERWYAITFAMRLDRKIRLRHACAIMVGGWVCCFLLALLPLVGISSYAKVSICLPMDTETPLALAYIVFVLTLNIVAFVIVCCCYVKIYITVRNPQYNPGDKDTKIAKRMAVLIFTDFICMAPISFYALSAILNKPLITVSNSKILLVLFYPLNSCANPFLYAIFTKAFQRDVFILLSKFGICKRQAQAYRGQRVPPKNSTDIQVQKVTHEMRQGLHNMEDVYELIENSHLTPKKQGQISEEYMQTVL

With `CCN(CC)CCOc1ccc(-c2nc3cc(Cl)ccc3s2)cc1`, the Potency result in experiment [1] is “inactive”.
With `CC1=C(/C=C/C(C)=C/C=C/C(C)=C/C=C/C=C(C)/C=C/C=C(C)/C=C/C2=C(C)C(=O)CCC2(C)C)C(C)(C)CCC1=O`, the Potency result in experiment [1] is “inactive”.
As for `CCOC(=O)C1=C(C)NC(C)=C(C(=O)OCC)C1c1ccccc1C=CC(=O)OC(C)(C)C`, the Potency entry in experiment [1] was “inactive”.
Consider `CC(NNC(=O)c1ccccc1)c1ccccc1` (centres undefined), for which the Potency result in experiment [1] and in [2] was “inactive” in each case.
Consider `COC(=O)C1=C(C#N)NC(C)=C(C(=O)OC(C)C)C1c1cccc([N+](=O)[O-])c1` (centres undefined), for which the Potency entry in [1] was “inactive”.
Consider `O=C1CSC2(CCN(CCCN3c4ccccc4Sc4ccc(Cl)cc43)CC2)N1`, for which the Potency entry in experiment [1] was “inactive”.
The same measure, in the same setting: the result for `CCCCC(=O)O[C@]1(C(=O)CO)[C@H](C)C[C@H]2[C@@H]3CCC4=CC(=O)C=C[C@]4(C)[C@@]3(F)[C@@H](O)C[C@@]21C` reads “inactive”; that for `C[C@]12O[C@H](C[C@]1(O)CO)n1c3ccccc3c3c4c(c5c6ccccc6n2c5c31)CNC4=O`, “inactive”.
As for `CN1Cc2c(N)cccc2C(c2ccccc2)C1` (centres undefined), the compound was classed as inactive in experiment [3], in [4], in [5], in experiment [6], in [7] and in experiment [8]. The result in experiment [9], in experiment [10], in experiment [11], in [12], in experiment [13] and in experiment [14] was inactive. The compound was called inactive in [15], in experiment [16] and in experiment [17]. The Potency entry in experiment [1] and in [2] was “inactive” throughout. Further, in [11], the viability change is 7.68%.
On to `C=CCSSSCC=C`, for which the Potency result in experiment [1] and in [2] was “inactive” each time.
Consider `CC(O)CO` (centres undefined), for which the Potency entry in [1] and in experiment [2] was “inactive” in each case. In addition, in experiment [18], the compound was called inactive.
With `Cc1cn([C@H]2C[C@H](O)[C@@H](CO)O2)c(=O)[nH]c1=O`, the Potency entry in experiment [1] and in [2] was “inactive” in each case. Moreover, the result in experiment [19] was inactive.
As for `CC(=O)Oc1cc(C)c(OC(C)=O)c2ccccc12`, the Potency result in [1] and in experiment [2] was “inactive” in each case.
Consider `Cc1ccccc1OCC(O)CNCCOc1ccc(C(N)=O)cc1` (centres undefined), for which the Potency result in experiment [1] and in [2] was “inactive” throughout.
As for `Cc1c(C)c2c(c(C)c1O)CC[C@@](C)(CCC[C@H](C)CCC[C@H](C)CCCC(C)C)O2`, the Potency result in experiment [1] and in [2] was “inactive” throughout. Also, in experiment [19], the compound was called inactive.
With `CC1=C(/C=C/C(C)=C/C=C/C(C)=C/C=C/C=C(C)/C=C/C=C(C)/C=C/C2=C(C)CCCC2(C)C)C(C)(C)CCC1`, the Potency entry in experiment [1] and in experiment [2] was “inactive” each time.

The record behind these values is PubChem BioAssay (NCATS).
